Holding throughout (experiment): NCI-60 one-dose screen, 48 h (100 = growth as untreated, 0 = no growth, -100 = all killed)
The test system of one assay is HCT-15 colon. The settings on record: 10 µM.
Another assay deals with HT29 colon. The settings on record: 10 µM.
The next assay has as its system SNB-75 CNS. As to conditions: 10 µM.
A further assay deals with SNB-19 CNS. As to conditions: 10 µM.
The next assay has as its system U251 CNS. The settings on record: 10 µM.
In the next assay the test system is PC-3 prostate. The settings on record: 10 µM.
Another assay has as its system SK-MEL-5 melanoma. As to conditions: 10 µM.
A further assay relates to UACC-62 melanoma.
A further assay concerns LOX IMVI melanoma. The settings on record: 10 µM.
The subject of another assay is SK-MEL-28 melanoma. As to conditions: 10 µM.

Several values for one entry are separate records, joined by “and”; a condition that tells them apart may be missing. Equal values may be shown once. Compounds without any hit were thinned out: in the full panel of roughly 83,000, 20% have a hit.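 Single-concentration screen, 48 h exposure, 96-well plates. Endpoint: percent growth. Below 10 = active.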 Some compounds were tested as several samples or in several runs, with calls that do not always agree. Activity calls are given as the source filed them.

For `CN(C)CCOC1(Cc2ccc(Cl)cc2Cl)CCC(C(C)(C)C)CC1` (stereo not drawn), the growth was -11.2% (active) and -80.3% (active) with HCT-15 colon; -37.7% (active) and -58.6% (active) in the assay on HT29 colon; 47.1% (inactive) and 44.2% (inactive) with SNB-75 CNS; 15.5% (inactive) and -25.9% (active) in the assay with SNB-19 CNS; -95.2% (active) and -100% (active) with U251 CNS; 40.8% (inactive) and 35.7% (inactive) in the assay on PC-3 prostate. Further, the growth in the assay on SK-MEL-5 melanoma was 10.2% (inactive) and -63.9% (active); with UACC-62 melanoma (10 µM), -26% (active) and -56.2% (active); with LOX IMVI melanoma, -100% (active); in the assay on SK-MEL-28 melanoma it was -58.7% (active) and -50% (active).

Take `CC1=CC(=C(c2ccc(N)cc2)c2ccc(N)cc2)C=CC1=N`: the growth with HCT-15 colon was 53.9% (inactive) and 73.4% (inactive); in the assay with HT29 colon, 6.75% (active) and 10.4% (inactive); in the assay with SNB-75 CNS it was -1.98% (active) and 23.7% (inactive); in the assay on SNB-19 CNS, 17.9% (inactive) and 21.6% (inactive); in the assay with U251 CNS it was 17.4% (inactive) and 10.6% (inactive); in the assay with PC-3 prostate it was 9.47% (active) and 18.5% (inactive). Besides, the growth was -37.3% (active) and -25.8% (active) with SK-MEL-5 melanoma; -20.2% (active) and 22.6% (inactive) in the assay with UACC-62 melanoma (10 µM); 7.6% (active) and 22.4% (inactive) in the assay on LOX IMVI melanoma; 28.8% (inactive) and 45.9% (inactive) with SK-MEL-28 melanoma.

For the compound `COc1ccc(C(=O)C(CN(C)C)CN(C)C)cc1`, the growth in the assay on HCT-15 colon was 46.6% (inactive); in the assay with HT29 colon, -77.3% (active); with SNB-75 CNS, 76.4% (inactive); in the assay with SNB-19 CNS it was 103% (inactive); with U251 CNS it was 102% (inactive); in the assay on PC-3 prostate it was 89.6% (inactive). Also, the growth with SK-MEL-5 melanoma is 101% (inactive); with UACC-62 melanoma (10 µM), 73.4% (inactive); in the assay with LOX IMVI melanoma, 82.4% (inactive); in the assay on SK-MEL-28 melanoma, 83.1% (inactive).

Regarding `COc1cc([C@@H]2c3cc4c(cc3[C@@H](Nc3ccc(NC(=O)c5cc([N+](=O)[O-])cn5C)cc3)[C@H]3COC(=O)[C@H]23)OCO4)cc(OC)c1O`, in the assay with UACC-62 melanoma (100 µM), the growth is -35.1% (active).

With `C=C1C(=O)OC2CC1C(OC(C)=O)C/C(C)=C/CC/C(C)=C\CCC2(C)O` (stereo not drawn), the growth with HCT-15 colon was -80.1% (active); with HT29 colon, -45.1% (active); in the assay on SNB-75 CNS, 19.8% (inactive); in the assay with SNB-19 CNS, 51.6% (inactive); in the assay with U251 CNS, 33.3% (inactive); with PC-3 prostate, 18.3% (inactive). For the same compound, the growth in the assay on SK-MEL-5 melanoma was 55.8% (inactive); in the assay with UACC-62 melanoma (10 µM), 44.5% (inactive); in the assay with UACC-62 melanoma (100 µM), -94.6% (active); in the assay on LOX IMVI melanoma, 6.22% (active).

Turning to `C#CCN(Cc1ccc2nc(N)[nH]c(=O)c2c1)c1ccc(C(=O)NC(CCC(=O)O)C(=O)O)cc1` (stereo not drawn), the growth in the assay on HCT-15 colon was 65.5% (inactive); in the assay on HT29 colon it was 62.5% (inactive); in the assay on SNB-75 CNS it was 86.5% (inactive); with U251 CNS, 89.2% (inactive); in the assay with PC-3 prostate, 64.6% (inactive); in the assay with SK-MEL-5 melanoma it was 100% (inactive). Further, the growth in the assay on UACC-62 melanoma (10 µM) is 81.6% (inactive); in the assay with LOX IMVI melanoma, 16% (inactive); with SK-MEL-28 melanoma, 95.2% (inactive).

In the case of `Cc1cc(N(CCOS(C)(=O)=O)CCOS(C)(=O)=O)ccc1C=Nc1ccc(-c2nc(Cc3ccccc3)sc2C)cc1`, the growth with HCT-15 colon was 55% (inactive); in the assay on HT29 colon, 46.2% (inactive); in the assay with SNB-75 CNS, -1.26% (active); in the assay with SNB-19 CNS, 39.5% (inactive); in the assay with U251 CNS it was 43.2% (inactive); with PC-3 prostate it was 55% (inactive). In addition, the growth was 45.2% (inactive) with SK-MEL-5 melanoma, 37.8% (inactive) in the assay on UACC-62 melanoma (10 µM) and 34.9% (inactive) in the assay on LOX IMVI melanoma.

In the case of `Cc1ccc(Sc2ccccc2N)cc1`, the growth with HCT-15 colon was 21.2% (inactive); in the assay with HT29 colon, 26.1% (inactive); in the assay with SNB-75 CNS, 122% (inactive); with SNB-19 CNS it was 95.6% (inactive); with U251 CNS it was 84.3% (inactive); in the assay with PC-3 prostate, 74.4% (inactive). The growth with SK-MEL-5 melanoma was 91.8% (inactive); with UACC-62 melanoma (10 µM), 90.2% (inactive); in the assay on LOX IMVI melanoma, 76.1% (inactive); in the assay on SK-MEL-28 melanoma, 118% (inactive).

Turning to `O=[N+]([O-])c1cc[n+]([O-])cc1`, the growth with HCT-15 colon is 112% (inactive); in the assay on HT29 colon, 105% (inactive); in the assay with SNB-19 CNS it was 88.5% (inactive); with U251 CNS it was 111% (inactive); with PC-3 prostate it was 101% (inactive); in the assay on SK-MEL-5 melanoma, 95% (inactive). Besides, the values for the growth in the assay on UACC-62 melanoma (10 µM), in the assay with LOX IMVI melanoma and with SK-MEL-28 melanoma were 91.1% (inactive), 96.3% (inactive) and 115% (inactive), respectively.

(Values after PubChem BioAssay (NCI).)
